Test results: publication PMC4336329 (PLoS ONE, 2015)
About 14,000 (4.5%) of roughly 310,000 compounds showed an effect of 50% or more. Effects have a minus sign here. This excerpt belongs to a sample that is enriched for strong results.

Target: human ether-à-go-go-related gene (hERG) potassium channel (human, UniProt Q12809)
Assay: primary screen, population patch clamp on CHO cells stably expressing hERG; higher = less effect of the substance
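Further: peak tail current of the secondary pulse compared with the same well before compound.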

Sequence of human ether-à-go-go-related gene (hERG) potassium channel (Q12809 whole entry, looked up): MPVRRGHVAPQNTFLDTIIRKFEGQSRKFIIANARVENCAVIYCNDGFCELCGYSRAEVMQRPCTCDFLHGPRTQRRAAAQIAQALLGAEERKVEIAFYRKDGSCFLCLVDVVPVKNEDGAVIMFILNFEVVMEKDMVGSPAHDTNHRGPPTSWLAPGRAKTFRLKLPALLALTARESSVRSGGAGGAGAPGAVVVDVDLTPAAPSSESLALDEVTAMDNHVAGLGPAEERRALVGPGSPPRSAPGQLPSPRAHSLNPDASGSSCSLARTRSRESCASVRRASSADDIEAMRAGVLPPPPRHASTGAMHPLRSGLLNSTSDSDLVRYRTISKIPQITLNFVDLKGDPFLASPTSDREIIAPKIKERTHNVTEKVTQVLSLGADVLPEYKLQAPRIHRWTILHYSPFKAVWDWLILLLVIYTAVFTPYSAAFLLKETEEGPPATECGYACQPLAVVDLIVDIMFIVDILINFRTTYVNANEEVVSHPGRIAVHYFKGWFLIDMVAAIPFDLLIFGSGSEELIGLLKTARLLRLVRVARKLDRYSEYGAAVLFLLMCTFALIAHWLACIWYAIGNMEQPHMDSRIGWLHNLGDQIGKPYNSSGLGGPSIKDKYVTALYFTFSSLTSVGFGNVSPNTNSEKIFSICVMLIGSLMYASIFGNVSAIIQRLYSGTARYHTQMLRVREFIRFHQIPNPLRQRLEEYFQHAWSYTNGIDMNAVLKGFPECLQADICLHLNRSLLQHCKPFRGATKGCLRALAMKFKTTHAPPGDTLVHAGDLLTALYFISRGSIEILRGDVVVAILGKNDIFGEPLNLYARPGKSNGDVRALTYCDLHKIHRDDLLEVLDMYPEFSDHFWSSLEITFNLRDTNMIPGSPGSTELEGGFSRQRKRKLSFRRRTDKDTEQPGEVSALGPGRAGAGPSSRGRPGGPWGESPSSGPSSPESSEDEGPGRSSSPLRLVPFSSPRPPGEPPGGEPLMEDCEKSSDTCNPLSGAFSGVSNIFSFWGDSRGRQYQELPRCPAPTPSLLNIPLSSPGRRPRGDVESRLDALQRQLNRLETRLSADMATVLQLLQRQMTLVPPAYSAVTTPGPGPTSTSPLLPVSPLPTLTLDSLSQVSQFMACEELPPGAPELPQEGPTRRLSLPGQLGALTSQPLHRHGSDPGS

Going from FC(F)(F)c1cccc(N2Cc3ccccc3C2)c1 to O=C(Cn1c(=O)oc2ccccc21)Nc1ccccc1C(F)(F)F, the “hERG current change (%, negative = inhibition) at 10uM” value rises from 6.28% to 21.6%.

Going from COc1cccc(-c2nc(CS(=O)(=O)CC(=O)NCCc3ccccc3)c(C)o2)c1 to N#C/C(=C\c1ccc(O)c(O)c1)C(=O)NCCCc1ccccc1, the “hERG current change (%, negative = inhibition) at 10uM” value falls from 0.232% to -1.59%.

Compared with CCOC(=O)c1sc(=NC(=O)c2ccc(OC(C)C)cc2)n(C)c1C, COCCNC(=O)C(OC(=O)C1=Cc2ccccc2OC1)C(C)C (centres unmarked) is lower in “hERG current change (%, negative = inhibition) at 10uM” value: 10.8% for the first, 10.3% for the second.

Compared with Nc1ccccc1-c1nnc(-c2ccc(-c3ccccc3)cc2)o1, O=C(NCc1ccco1)c1cnc2ccccn2c1=O is lower in “hERG current change (%, negative = inhibition) at 10uM” value: 10.1% for the first, -3.03% for the second.

Compared with Cc1cc(C(=O)N2CCCC(C(=O)c3cc(F)ccc3F)C2)c(C)o1 (centres unmarked), CSCC(=O)N1CCCC(C(=O)c2cc(F)ccc2F)C1 (centres unmarked) is higher in “hERG current change (%, negative = inhibition) at 10uM” value: -4.31% for the first, -1.1% for the second.

Going from COc1ccc(/C=C/CN2CCCC(C(=O)c3ccc(OC)c(F)c3)C2)cc1 (centres unmarked) to COc1ccc(/C=C/CN2CCCC(C(=O)c3cc(F)ccc3F)C2)cc1 (centres unmarked), the “hERG current change (%, negative = inhibition) at 10uM” value rises from -94.5% to -76.4%.

First: COc1ccc(C(=O)C2CCCN(C(=O)Cn3nc(C)cc3C)C2)cc1F (centres unmarked)
Second: COc1ccc(C(=O)C2CCCN(C(=O)c3ccoc3C)C2)cc1F (centres unmarked)
The “hERG current change (%, negative = inhibition) at 10uM” value of the first is lower: -17.4% for the first, -6.04% for the second.

Compared with Cc1nn(-c2ccccc2)c(Cl)c1/C=N\NC(=O)c1cnccn1, Cc1ccc(NC(=O)c2ccc(Cl)cc2[N+](=O)[O-])nc1 is higher in “hERG current change (%, negative = inhibition) at 10uM” value: -5% for the first, 6.4% for the second.

Going from CCc1cccc(C)c1NS(=O)(=O)c1cc(Br)cnc1N to COc1cc(/C=C2/C(=O)ON=C2C)ccc1OCc1ccccc1F, the “hERG current change (%, negative = inhibition) at 10uM” value falls from 8.34% to 2.22%.

Going from COC(=O)c1ccccc1NC(=S)NC(NC(=O)COc1ccccc1)C(Cl)(Cl)Cl (centres unmarked) to Cc1cccc(NC(=O)CSCC(=O)Nc2ccccc2N2CCCC2)c1, the “hERG current change (%, negative = inhibition) at 10uM” value falls from 7.66% to -90%.

Compared with CCN1CCN(C(=O)Cc2ccccc2OC)CC1, Cc1cc(C)c(C)c(OCC(=O)N2CCN(c3ccccn3)CC2)c1 is lower in “hERG current change (%, negative = inhibition) at 10uM” value: 13.3% for the first, -33.6% for the second.

First: Cc1cc(C)c(OCC(O)CN2CCN(c3ccccn3)CC2)c(C)c1.Cl (centres unmarked)
Second: Cc1cc(C)c(C)c(OCC(O)CN2CCN(c3ccccn3)CC2)c1.Cl (centres unmarked)
The “hERG current change (%, negative = inhibition) at 10uM” value of the first is lower: -58.3% for the first, -54.4% for the second.

CC(C)(C)c1ccccc1OCC(O)CN1CCN(c2ccccn2)CC1.Cl (centres unmarked) and Cc1ccccc1OCC(O)CN1CCN(c2ccccn2)CC1.Cl (centres unmarked) are the same in “hERG current change (%, negative = inhibition) at 10uM” value: -48.8% for the first, -48.8% for the second.

Going from Cc1cccc(C)c1OCC(O)CN1CCN(c2ccccn2)CC1 (centres unmarked) to Cc1cccc(OCC(O)CN2CCN(c3ccccn3)CC2)c1C.Cl (centres unmarked), the “hERG current change (%, negative = inhibition) at 10uM” value falls from -35.5% to -45.5%.

Going from Cc1ccc(OCC(O)CN2CCN(c3ccccn3)CC2)c(C)c1.Cl (centres unmarked) to Cc1cccc(NC(=O)CSCC(=O)Nc2cc(Cl)ccc2N2CCN(C)CC2)c1, the “hERG current change (%, negative = inhibition) at 10uM” value falls from -60.5% to -72.8%.

Compared with CCc1noc(C)c1C(=O)N1CCCSC1=Nc1ccccc1OC, O=C(CC1OC(=O)c2ccccc21)Nc1cc(Cl)ccc1N1CCCC1 (centres unmarked) is higher in “hERG current change (%, negative = inhibition) at 10uM” value: -8.77% for the first, -8.18% for the second.

Compared with O=C(CCCN1C(=O)/C(=C/c2ccccc2)SC1=S)N1CCOCC1, COc1cccc(-c2ccc3nnc(SCC(=O)N4CCOCC4)n3n2)c1 is higher in “hERG current change (%, negative = inhibition) at 10uM” value: -30.1% for the first, -6.27% for the second.

First: Cn1c2ccccc2c2c(C(=O)NCc3ccco3)cn(C3CCCCC3)c(=O)c21
Second: N=c1c(C(=O)NCc2ccco2)cc2c(=O)n3ccccc3nc2n1C1CCCC1
The “hERG current change (%, negative = inhibition) at 10uM” value of the first is higher: -33.4% for the first, -77% for the second.

Compared with Cc1ccc2nc(SCC(=O)NCc3ccco3)nc(=O)n2c1, Cc1ccc2nc3c(cc(C(=O)NCc4ccco4)c(=N)n3C3CCCC3)c(=O)n2c1 is lower in “hERG current change (%, negative = inhibition) at 10uM” value: 8.08% for the first, -75.8% for the second.

Going from Cc1ccc(NC(=O)CSCC(=O)Nc2cc(Cl)ccc2N2CCN(C)CC2)cc1 to Cc1ccc(NC(=O)CSCC(=O)Nc2cc(Cl)ccc2N2CCOCC2)cc1, the “hERG current change (%, negative = inhibition) at 10uM” value rises from -53.1% to -14.8%.

Compared with CN1CCN(c2ccc(Cl)cc2NC(=O)CCN2C(=O)c3ccccc3C2=O)CC1, CN1CCN(c2ccc(Cl)cc2NC(=O)CC2OC(=O)c3ccccc32)CC1 (centres unmarked) is lower in “hERG current change (%, negative = inhibition) at 10uM” value: -7.06% for the first, -74.5% for the second.

First: Cc1cc(NC(=O)CSCC(=O)Nc2cc(Cl)ccc2N2CCN(C)CC2)no1
Second: Cc1cccc(NC(=O)CSCC(=O)Nc2cc(Cl)ccc2N2CCOCC2)c1
The “hERG current change (%, negative = inhibition) at 10uM” value of the first is higher: -25.7% for the first, -31% for the second.

Going from Cc1ccc(NC(=O)CSCC(=O)Nc2ccccc2N2CCCC2)cc1 to Cc1cccc(NC(=O)CSCC(=O)Nc2ccccc2N2CCCCC2)c1, the “hERG current change (%, negative = inhibition) at 10uM” value rises from -13.6% to -1.89%.

For CCN(CC)S(=O)(=O)c1ccc(N2CCN(C)CC2)c(NC(=O)CSCC(=O)Nc2cccc(C)c2)c1, the “hERG current change (%, negative = inhibition) at 10uM” value was -13%.
